HPGD block: qHTS Assay for Inhibitors of HPGD (15-Hydroxyprostaglandin Dehydrogenase) | 150,000 compounds, 4.3% hits | purified HPGD, NADH fluorescence kinetic, PGE2 substrate | AID 894, 2007 | Potency, µM, without a hit: at the highest dose activity change, negative = inhibition, usual class: inhibitors | 15-hydroxyprostaglandin dehydrogenase [NAD(+)] (Homo sapiens), P15428; active = well fitted inhibition curve with a large enough effect, not every such curve was filed as active; inconclusive = small, poorly fitted or top-dose-only effect, or another doubt; inactive = no such curve, though single readings can be large or run the other way; also: potency is read from the fitted curve at half-maximal effect; % is scaled to controls: 0 for no effect and ±100 for the full control effect
Target sequence (P15428 whole entry, looked up): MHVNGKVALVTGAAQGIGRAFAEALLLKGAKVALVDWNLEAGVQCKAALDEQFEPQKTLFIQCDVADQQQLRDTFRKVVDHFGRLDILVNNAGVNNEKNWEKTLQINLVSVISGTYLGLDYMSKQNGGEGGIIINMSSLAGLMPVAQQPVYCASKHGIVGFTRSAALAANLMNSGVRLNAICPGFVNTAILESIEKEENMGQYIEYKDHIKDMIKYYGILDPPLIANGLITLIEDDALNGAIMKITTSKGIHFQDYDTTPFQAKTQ
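NADH formation kinetics: reaction with 30 uM PGE2 and 1 mM NAD+ (final), 20 nM enzyme, Tris-HCl pH 8 with Tween 20, after 15 min compound preincubation at room temperature. Fluorescence change, last versus first of five reads.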
ALDH1A1 inh: qHTS Assay for Inhibitors of Aldehyde Dehydrogenase 1 (ALDH1A1) | Aldehyde dehydrogenase 1A1 (Homo sapiens), P00352 | Purified ALDH1A1, NADH fluorescence, propionaldehyde substrate | Potency, µM (doses to about 75.3 µM), for the others: top-dose activity, negative = inhibition, actives largely listed as inhibitors | 220,000 compounds, 7.3% hits | AID 1030, 2008; active = well fitted inhibition curve with a large enough effect, not every such curve was filed as active; inconclusive = small, poorly fitted or top-dose-only effect, or another doubt; inactive = no such curve, though single readings can be large or run the other way;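 also: potency is read from the fitted curve at half-maximal effect; plate controls were no enzyme wells and a reference inhibitor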
HTT aggregate: qHTS Multiplex Assay to Identify Dual Action Probes in a Cell Model of Huntington: Aggregate Formation (GFP); 220,000 compounds, 1.1% hits; Potency, µM (highest dose often 46.1 µM), without a hit: at the highest dose activity change, negative = inhibition, hits mostly inhibitors; PC12 HttQ103-GFP aggregates, Acumen cytometry, 40 h; also: potency is read from the fitted curve at half-maximal effect; % is scaled to controls: 0 for no effect and ±100 for the full control effect; nearly all actives have a fitted effect of over 60% in size
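Aggregate formation scored by laser-scanning cytometer (488 excitation, 500–530 emission) in lysed PC12 cells expressing Q103-GFP after 100 nM tebufenozide induction; library tested in dose series, with ATPLite reagent added in the multiplex.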
JMJD2E inh: qHTS Assay for Inhibitors of Human Jumonji Domain Containing 2E (JMJD2E). Lysine-specific demethylase 4E (Homo sapiens), B2RXH2. JMJD2E catalytic domain, FDH-coupled NADH fluorescence (FDH is formaldehyde dehydrogenase). Potency, µM (highest dose often 57.1 µM), without a hit: at the highest dose activity change, negative = inhibition, hits mostly inhibitors. 230,000 compounds, 1.6% hits; active = well fitted inhibition curve with a large enough effect, not every such curve was filed as active; inconclusive = small, poorly fitted or top-dose-only effect, or another doubt; inactive = no such curve, though single readings can be large or run the other way;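 also: potency is read from the fitted curve at half-maximal effect; 0% = wells with enzyme and -100% = buffer wells without enzyme; nearly all actives have a fitted effect of over 50% in size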
CBFb-RUNX1 inh: qHTS Assay for Compounds Blocking the Interaction Between CBF-beta and RUNX1 for the Treatment of Acute Myeloid Leukemia; 230,000 tested, under 10 active; AlphaScreen CBFb-His/RUNX1-biotin binding, biochemical; Potency, µM (titrated, usually from 59.8 µM), inactives show at the highest dose activity, negative = inhibition, usual class: inhibitors; also: % of control where 0% means no effect
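Inhibition was taken as any reduction in AlphaScreen signal from the CBF-beta–RUNX1 pair (His and biotin tags, 30 nM each), measured after compound (15 min) and bead (90 min) incubations at room temperature.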
HTT cytoprotect: qHTS Multiplex Assay to Identify Dual Action Probes in a Cell Model of Huntington: Cytoprotection (ATP); 230,000 compounds, 0.14% hits; PC12 HTT-Q103 induced, cytoprotection, ATP luminescence, 40 h; Potency, µM (doses to about 56.4 µM), inactives show cytoprotection (ATP increase), most hits filed as activators; also: potency is read from the fitted curve at half-maximal effect; % of control where 0% means no effect; nearly all actives have a fitted effect of over 45% in size
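Compounds were screened for protection of PC12 cells against cell death after tebufenozide induction (100 nM final) of mutant Huntingtin exon 1 (Q103) fused to GFP.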
* = called active by the depositor; ? = inconclusive; nt = no result shown; [ ] = remark or other dose. Shown are actives, neighbours in structure and some others; about 9.8% of the full set was active somewhere. Unless noted, calls follow the shape of the dose curve; as a rule, active = well fitted curve in the direction sought with a large enough effect; inconclusive = small, poorly fitted or top-dose-only effect, or another doubt; inactive = no such curve, though single readings can be large; an effect the other way counts as inactive or inconclusive.

SMILES	HPGD block	ALDH1A1 inh	HTT aggregate	JMJD2E inh	CBFb-RUNX1 inh	HTT cytoprotect
Cc1ccsc1/C=N/NC(=O)c1ccc(-n2cccc2)cc1	nt	?	-4%[9.22 µM]	-1%	0%	-8%[10 µM]
C/C(=C\C(=O)O)C(=O)Nc1nccs1	-10%	3%	0.11µM*	-4%	-3%	2%
C[C@H](O)C(N)C(=O)O (stereo partly drawn)	nt	nt	nt	nt	-15%	nt
CCc1nnc(NS(=O)(=O)c2ccc(NC(=S)NC(=O)c3ccc(OC)cc3)cc2)s1	?	18µM*	-4%	1%	-8%	-14%[10 µM]
Cc1cc(C)c2oc(C(=O)N(Cc3cccs3)C3CCS(=O)(=O)C3)cc(=O)c2c1 (stereo not drawn)	nt	nt	-6%[9.22 µM]	-21%	1%	-2%[10 µM]
Fc1ccccc1N1CCN(C(c2ccncc2)c2nnnn2C2CCCC2)CC1 (stereo not drawn)	0%	25µM*	-5%	-20%	8%	-21%
Cc1cc(C(=O)N/N=C/c2cc(Cl)cc([N+](=O)[O-])c2O)n[nH]1	nt	nt	-2%[9.22 µM]	18µM*	?	28%[10 µM]
CCNc1ncc2nc(C)c(=O)n(Cc3cccs3)c2n1	nt	?	nt	nt	nt	-52%
Cc1ccc(S(=O)(=O)Oc2ccc(/C=C(/NC(=O)c3ccccc3)C(=O)O)cc2)cc1	nt	13µM*	25%	7%	0%	-29%
Cc1cc(C)c(OCCCCN(C)C)c(Br)c1	nt	22µM*	6%[9.22 µM]	?	4%	-28%
O=C1c2cccc3c([N+](=O)[O-])ccc(c23)C(=O)N1Cc1cccnc1	nt	-17%	35µM*	?	-24%	-37%
O=C(Nc1ccccc1N1CCOCC1)c1cccnc1Cl	nt	4%	-7%	-1%	5%	3%
O=C(Nc1nnc(-c2ccco2)o1)c1ccc(S(=O)(=O)N2CCCC2)cc1	nt	35µM*	-13%	?	-24%	-27%
O=C(/C=C/c1ccco1)Nc1ccc2nc3n(c(=O)c2c1)CCCC3	nt	?	3%	4%	-5%	-39%
Cc1ccc(NC(=O)c2ccc(CNc3c(N4CCC(C)CC4)c(=O)c3=O)cc2)cc1	nt	nt	12%[9.22 µM]	-4%	5%	17%[10 µM]
COc1ccc(CCNC2CC(=O)N(CCc3ccccc3)C2=O)cc1 (stereo not drawn)	-23%	?	10%	7%	-1%	14%
Cc1ccc(-c2noc(C3CCCN(S(=O)(=O)c4ccc5ccccc5c4)C3)n2)o1 (stereo not drawn)	20µM*	24µM*	5%[9.22 µM]	1%	-5%	17%
O=C(NCCN1CCOCC1)c1cc2sccc2n1Cc1ccc(F)cc1	25µM*	-14%	27%	-2%	4%	-16%
CSc1ccc(S(=O)(=O)NCCSC(C)(C)C)cc1	-12%	7.9µM*	-30%	6%	1%	14%[10 µM]
Cc1cccc(-c2nc(CSCC(=O)N3CCN(Cc4ccc5c(c4)OCO5)CC3)c(C)o2)c1	-27%	?	10µM*	-18%	-1%	-1%[10 µM]
COc1ccc(CCNc2ccc(C)cc2)cc1	-9%	-7%	23%	-6%	-21%	-2%
N#C/C(=C/c1ccc(N2CCOCC2)o1)c1nc2ccccc2[nH]1	-8%	-6%	-7%	?	-13%	1%[10 µM]
CCOc1ccc(NC(=O)CC2C(=O)N(c3cccc(OC)c3)C(=O)N2CCOC)cc1 (stereo not drawn)	nt	nt	10%[9.22 µM]	5%	7%	8%[10 µM]
Cc1cc2ccccc2n1CCNC(=O)c1ccccc1	-20%	?	-2%	3%	-13%	-16%
Cc1cc(C(=O)COC(=O)C2=COCCO2)c(C)n1-c1ccc2c(c1)OCO2	16µM*	16µM*	0%	?	-2%	-7%[10 µM]
Cc1oc(=O)c(NC(=O)c2ccccc2)cc1C(=O)c1ccccc1	-15%	18µM*	?	-7%	-7%	?
CCOc1cc(/C=C\[N+](=O)[O-])ccc1OCC(=O)N1CCOCC1	nt	?	?	?	6%	-76%
COc1ccccc1C1CC(=O)Oc2cc(O)ccc21 (stereo not drawn)	-7%	?	nt	nt	-12%[89.1 µM]	0%[96.6 µM]

Bioassay records: PubChem, National Center for Advancing Translational Sciences (NCATS)
